Assay results reported in PubChem BioAssay.
Activity calls are given as the source filed them.

Columns and labels:
[1] = optical density shifts of acrAB sulA E. coli – strain DRC41, OD650, 48 h, E. coli filamentation inducer project, primary screen (AID 1152); details: higher = more signal, called active from +8 up or from −8 down;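 further: E. coli MC1000 strain DRC41 lacking acrAB efflux pump and sulA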
[2] = probe aLefty1 binding on compound microarray – biochemical, small-molecule microarray, 635/667 nm fluorescence, primary screen (AID 1153); details: higher = more signal;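 further: score merges spot fluorescence with signal-to-noise ratio from the scanned slide images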
[3] = plasmodial surface anion channel blockers, osmotic lysis – cell-based, P. falciparum Indochina, OD700, 1 h, primary screen (AID 1154); details: P. falciparum Indochina infected RBC osmotic lysis, higher = more signal, called active from +8 up or from −8 down
[4] = plasmodial surface anion channel blockers, osmotic lysis – cell-based, P. falciparum Indochina, OD700, 2 h, primary screen (AID 1155);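 further: lysis reports solute entry through the parasite surface anion channel PSAC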; details: P. falciparum Indochina infected erythrocytes, higher = more signal, called active from +8 up or from −8 down
[5] = changes in parasitized red cell lysis, either direction – P. falciparum Indochina, OD700, 3 h, PSAC antagonist project, primary screen (AID 1156); details: P. falciparum-infected erythrocytes, osmotic lysis, higher = more signal, called active from +8 up or from −8 down
[6] = plasmodial surface anion channel blockers, osmotic lysis – cell-based, P. falciparum Indochina, OD700, 18 h, primary screen (AID 1157); details: P. falciparum Indochina infected erythrocytes, osmotic lysis OD700, 18 h; higher = more signal, called active from +8 up or from −8 down
[7] = S6 kinase pathway phospho-S6 level changes – cell-based, A549, cytoblot, luminescence, serum-stimulated, primary screen (AID 1158); details: 5 h, higher = more signal;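 further: serum-stimulated A549 lung adenocarcinoma cells; signal is phosphorylated S6 detected by cytoblot immunostaining with HRP secondary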
[8] = molecular target: NADPH oxidase 2 (Homo sapiens) (UniProt P04839); assay: compounds shifting NOX2 Amplex Red fluorescence – cell-based, HEK293-NOX2, PMA-stimulated, NOX inhibitor project, primary screen (AID 1159); details: 45 min, higher = more signal, called active from +8 up or from −8 down; further: test concentration not given here
Chain of NADPH oxidase 2 (Homo sapiens) (P04839 whole entry, looked up): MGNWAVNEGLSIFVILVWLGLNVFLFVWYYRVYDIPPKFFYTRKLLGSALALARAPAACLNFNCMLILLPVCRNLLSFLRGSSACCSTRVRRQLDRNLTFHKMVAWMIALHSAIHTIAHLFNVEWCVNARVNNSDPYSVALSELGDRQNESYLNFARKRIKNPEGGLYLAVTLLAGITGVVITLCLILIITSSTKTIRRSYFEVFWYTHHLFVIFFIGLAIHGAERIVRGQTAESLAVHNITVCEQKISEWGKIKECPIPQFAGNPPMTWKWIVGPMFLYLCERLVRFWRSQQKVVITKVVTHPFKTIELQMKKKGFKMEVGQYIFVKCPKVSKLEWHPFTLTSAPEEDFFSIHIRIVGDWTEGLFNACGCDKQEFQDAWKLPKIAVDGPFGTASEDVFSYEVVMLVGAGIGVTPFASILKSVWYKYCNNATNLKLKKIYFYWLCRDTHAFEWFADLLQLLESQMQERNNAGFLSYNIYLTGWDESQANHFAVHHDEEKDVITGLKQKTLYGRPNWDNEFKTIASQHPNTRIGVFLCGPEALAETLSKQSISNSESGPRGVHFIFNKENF

[9] = molecular target: NADPH oxidase 4 (Homo sapiens) (UniProt Q9NPH5); assay: compounds shifting NOX4 Amplex Red fluorescence – cell-based, HEK293-NOX4, tetracycline-induced, NOX inhibitor project, primary screen (AID 1160); details: HEK293-NOX4, Amplex Red H2O2 fluorescence, 45 min; higher = more signal, called active from +8 up or from −8 down
Chain of NADPH oxidase 4 (Homo sapiens) (Q9NPH5 whole entry, looked up): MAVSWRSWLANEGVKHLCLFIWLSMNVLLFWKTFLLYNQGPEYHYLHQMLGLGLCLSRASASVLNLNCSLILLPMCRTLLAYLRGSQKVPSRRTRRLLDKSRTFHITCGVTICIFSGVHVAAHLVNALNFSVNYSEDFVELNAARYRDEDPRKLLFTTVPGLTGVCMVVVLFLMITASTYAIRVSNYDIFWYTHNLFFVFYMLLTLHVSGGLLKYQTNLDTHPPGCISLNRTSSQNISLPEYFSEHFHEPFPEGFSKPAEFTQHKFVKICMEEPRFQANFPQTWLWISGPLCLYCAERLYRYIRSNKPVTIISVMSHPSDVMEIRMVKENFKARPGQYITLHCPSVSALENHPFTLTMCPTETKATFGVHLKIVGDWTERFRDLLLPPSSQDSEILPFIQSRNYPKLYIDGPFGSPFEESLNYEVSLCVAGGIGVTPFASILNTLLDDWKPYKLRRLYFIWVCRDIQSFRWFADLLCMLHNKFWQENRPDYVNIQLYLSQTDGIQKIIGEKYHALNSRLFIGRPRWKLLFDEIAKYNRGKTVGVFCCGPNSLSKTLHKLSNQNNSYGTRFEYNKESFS

[10] = molecular target: NADPH oxidase 5 (Homo sapiens) (UniProt Q96PH1); assay: compounds shifting NOX5 Amplex Red fluorescence – cell-based, HEK293-NOX5, NOX inhibitor project, primary screen (AID 1161); details: HEK293-NOX5, ionomycin, 45 min, higher = more signal
Chain of NADPH oxidase 5 (Homo sapiens) (Q96PH1 whole entry, looked up): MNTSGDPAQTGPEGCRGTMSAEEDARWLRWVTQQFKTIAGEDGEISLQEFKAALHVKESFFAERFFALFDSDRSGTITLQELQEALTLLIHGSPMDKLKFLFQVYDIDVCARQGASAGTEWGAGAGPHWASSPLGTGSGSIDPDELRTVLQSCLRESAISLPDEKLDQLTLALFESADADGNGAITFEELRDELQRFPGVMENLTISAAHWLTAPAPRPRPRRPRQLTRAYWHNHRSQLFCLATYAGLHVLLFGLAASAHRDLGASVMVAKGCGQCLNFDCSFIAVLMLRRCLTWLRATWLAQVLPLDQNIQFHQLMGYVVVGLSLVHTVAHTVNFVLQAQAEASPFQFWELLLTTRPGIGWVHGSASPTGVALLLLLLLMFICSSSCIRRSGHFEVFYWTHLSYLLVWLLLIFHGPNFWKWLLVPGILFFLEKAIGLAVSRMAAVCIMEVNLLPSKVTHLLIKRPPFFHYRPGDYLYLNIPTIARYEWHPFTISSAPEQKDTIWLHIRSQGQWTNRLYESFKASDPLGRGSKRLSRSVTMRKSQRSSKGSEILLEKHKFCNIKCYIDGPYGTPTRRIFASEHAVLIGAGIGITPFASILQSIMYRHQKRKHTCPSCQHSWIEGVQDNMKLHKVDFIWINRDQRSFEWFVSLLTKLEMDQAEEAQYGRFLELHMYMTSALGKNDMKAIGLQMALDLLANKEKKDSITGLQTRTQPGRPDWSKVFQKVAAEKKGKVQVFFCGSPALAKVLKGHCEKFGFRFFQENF

For `COCCOC(=O)N1C(=O)[C@@]2(c3ccccc31)[C@H](c1ccc(O)cc1)N1[C@H](c3ccccc3)[C@H](c3ccccc3)OC(=O)[C@H]1[C@@H]2C(=O)N1CCN(c2ncccn2)CC1`, the z-score [1] was 0.381 (inactive), the composite z-score [2] was 0.412 and the z-score [3] was 1.4 (inactive). The z-score [4] was 0.622 (inactive), the z-score [5] was 0.113 (inactive) and the z-score [6] was 0.431 (inactive). For the same molecule, the z-score [7] was 0.174, the z-score [8] was 0.964 (inactive) and the z-score [9] was 0.386 (inactive). For the same molecule, the z-score [10] was 1.08.
With `O=C1O[C@H](c2ccccc2)[C@H](c2ccccc2)N2[C@H]1[C@@H](C(=O)O)[C@]1(C(=O)Nc3ccc(C#CCCO)cc31)[C@H]2c1ccccc1OCCO` the z-score [1] was -0.443 (inactive), the composite z-score [2] was 0.0026 and the z-score [3] was 0.396 (inactive). The z-score [4] was -0.353 (inactive), the z-score [5] was -1.27 (inactive) and the z-score [6] was 0.173 (inactive). The z-score [7] was -0.0545, the z-score [8] was 1.93 (inactive) and the z-score [9] was 0.226 (inactive). For the same molecule, the z-score [10] was 0.636.
For `O=C1OCCC=C[C@H]2OC34C=CCN(c5ccc6ccccc6c5)C(=O)[C@H]3N(CCCO)C(=O)[C@@H]4C12` (stereo not given in full), the z-score [1] was 0.181 (inactive), the composite z-score [2] was -0.291 and the z-score [3] was 0.204 (inactive). For the same molecule, the z-score [4] was -0.568 (inactive), the z-score [5] was 0.676 (inactive) and the z-score [6] was -1.27 (inactive). The z-score [7] was 0.684, the z-score [8] was 0.755 (inactive) and the z-score [9] was -0.644 (inactive). The z-score [10] was 0.741.
For `COc1ccc(C#Cc2ccc3c(c2)[C@]2(C(=O)N3)[C@H](c3ccc(OCCO)cc3)N3[C@H](c4ccccc4)[C@H](c4ccccc4)OC(=O)[C@H]3[C@@H]2C(=O)NC[C@H](O)c2ccccc2)cc1`, the z-score [1] was 1.01 (inactive), the composite z-score [2] was 0.145 and the z-score [3] was 1.97 (inactive). For the same molecule, the z-score [4] was 1.76 (inactive), the z-score [5] was -0.403 (inactive) and the z-score [6] was 1.08 (inactive). For the same molecule, the z-score [7] was 0.0701, the z-score [8] was 0.893 (inactive) and the z-score [9] was 0.194 (inactive). For the same molecule, the z-score [10] was -0.0443.
For `C=C(/C(=C/C[C@H](OC(C)=O)c1ccc(CO)o1)c1cnc2ccccc2c1)C(C)C`, the z-score [1] was -0.0554 (inactive), the composite z-score [2] was 0.215 and the z-score [3] was 3.56 (inactive). For the same molecule, the z-score [4] was 0.625 (inactive), the z-score [5] was 0.589 (inactive) and the z-score [6] was 0.0124 (inactive). For the same molecule, the z-score [7] was 0.38, the z-score [8] was -0.306 (inactive) and the z-score [9] was -0.246 (inactive). It also gave a z-score [10] of -0.219.
With `Cn1cccc1C(O)C1C=CC2C(=O)N(c3ccccc3)C(=O)C2N1Nc1ccccc1` (stereo not given) the z-score [1] was -0.548 (inactive), the composite z-score [2] was 0.358 and the z-score [3] was 2.42 (inactive). The z-score [4] was 1.31 (inactive), the z-score [5] was 0.361 (inactive) and the z-score [6] was 1.44 (inactive). The z-score [7] was -0.55, the z-score [8] was -1.34 (inactive) and the z-score [9] was -1.94 (inactive). It also gave a z-score [10] of -1.81.
With `CN(C)c1ccc(C(O)C2C=CC3C(=O)NC(=O)C3N2Nc2ccccn2)cc1` (stereo not given) the z-score [1] was -1.5 (inactive), the composite z-score [2] was 0.201 and the z-score [3] was 0.85 (inactive). For the same molecule, the z-score [4] was 0.123 (inactive), the z-score [5] was -0.693 (inactive) and the z-score [6] was 0.408 (inactive). The z-score [7] was -0.888, the z-score [8] was -2.21 (inactive) and the z-score [9] was -4.43 (inactive). For the same molecule, the z-score [10] was -4.16.
For `[N-]=[N+]=Nc1ccccc1C[C@]1(C(=O)N2CCOCC2)COC(c2ccc(OCCCO)cc2)=N1`, the z-score [1] was 1.59 (inactive), the composite z-score [2] was 0.401 and the z-score [3] was 24.6 (active). For the same molecule, the z-score [4] was 7.83 (inactive), the z-score [5] was 1.52 (inactive) and the z-score [6] was -0.779 (inactive). The z-score [7] was 0.779, the z-score [8] was -3.84 (inactive) and the z-score [9] was -0.00663 (inactive). For the same molecule, the z-score [10] was -1.73.
In the case of `CCCC=C(CCC)[C@@H](NC(=O)c1cccs1)c1ccc(C(=O)OC)cc1`, the z-score [1] is reported as -1.24 (inactive), the composite z-score [2] is reported as 0.911 and the z-score [3] is reported as -1.3 (inactive). For the same molecule, the z-score [4] was -0.864 (inactive), the z-score [5] was -1.72 (inactive) and the z-score [6] was -1.27 (inactive). The z-score [7] was 1.28, the z-score [8] was 0.0754 (inactive) and the z-score [9] was 1.74 (inactive). The z-score [10] was 2.06.
With `CCCCCCCCCC(O)C1C=CC2C(=O)N(c3ccccc3)C(=O)C2N1Nc1cc(OC)c(OC)c(OC)c1` (stereo not given) the z-score [1] was -3.95 (inactive), the composite z-score [2] was 0.448 and the z-score [3] was 7.78 (inactive). The z-score [4] was 1.84 (inactive), the z-score [5] was -0.372 (inactive) and the z-score [6] was -0.449 (inactive). For the same molecule, the z-score [7] was 1.05, the z-score [8] was -2.86 (inactive) and the z-score [9] was -4.13 (inactive). It also gave a z-score [10] of -2.67.
In the case of `COc1ccc([Si](C)(C)[C@H]2[C@H](CC(=O)N(CCO)Cc3ccccc3)O[C@@]3(C(=O)N(C)c4c(Br)cc(C)cc43)[C@@H]2C)cc1`, the z-score [1] is reported as -0.0939 (inactive), the composite z-score [2] is reported as 0.0774 and the z-score [3] is reported as 18.4 (active). For the same molecule, the z-score [4] was 3.21 (inactive), the z-score [5] was 0.0319 (inactive) and the z-score [6] was 1.11 (inactive). The z-score [7] was 1.83, the z-score [8] was -2.5 (inactive) and the z-score [9] was -0.577 (inactive). For the same molecule, the z-score [10] was -0.876.
For `COc1ccc(CCNC(=O)[C@@]2(c3ccc([N+](=O)[O-])cc3)CC(=O)N(C3CCCCC3)[C@@H]2c2ccc(CO)cc2)cc1`, the z-score [1] was 1.31 (inactive), the composite z-score [2] was 0.213 and the z-score [3] was 0.965 (inactive). For the same molecule, the z-score [4] was -0.0966 (inactive), the z-score [5] was 1.03 (inactive) and the z-score [6] was -0.383 (inactive). For the same molecule, the z-score [7] was -0.112, the z-score [8] was -1.05 (inactive) and the z-score [9] was 0.479 (inactive). For the same molecule, the z-score [10] was 0.0392.
With `C[C@@H]1NC(=O)[C@@H](Cc2ccccc2)NC(=O)[C@@]23C(=O)N[C@@H](Cc4ccccc4)C2[C@H](C)[C@@]2(C)O[C@H]2C3/C=C/C/C=C\CNC1=O` (stereo not given in full) the z-score [1] was -1.02 (inactive), the composite z-score [2] was -0.0046 and the z-score [3] was 1.92 (inactive). The z-score [4] was 0.581 (inactive), the z-score [5] was 0.638 (inactive) and the z-score [6] was 0.159 (inactive). For the same molecule, the z-score [7] was -0.177, the z-score [8] was 0.722 (inactive) and the z-score [9] was -0.614 (inactive). The z-score [10] was 0.523.
